Only some compounds are listed: those with a hit (about 4.1% of all), similar ones and a draw of the others.
CHT PAM: CHT positive allosteric modulators, primary screen, cell-based, membrane potential dye, choline EC20; CHT-expressing cells; hits give high values; LV-AA mutant CHT in HEK293 cells; actives 0.49% (n = 310,000); AID 488977, 2010; B-score at 10 µM; High affinity choline transporter 1 (Homo sapiens), Q9GZV3;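 active means initial fluorescence not abnormally high and integrated response B-score, plate-corrected, over 3 SD above library mean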
Target sequence (Q9GZV3 whole entry, looked up): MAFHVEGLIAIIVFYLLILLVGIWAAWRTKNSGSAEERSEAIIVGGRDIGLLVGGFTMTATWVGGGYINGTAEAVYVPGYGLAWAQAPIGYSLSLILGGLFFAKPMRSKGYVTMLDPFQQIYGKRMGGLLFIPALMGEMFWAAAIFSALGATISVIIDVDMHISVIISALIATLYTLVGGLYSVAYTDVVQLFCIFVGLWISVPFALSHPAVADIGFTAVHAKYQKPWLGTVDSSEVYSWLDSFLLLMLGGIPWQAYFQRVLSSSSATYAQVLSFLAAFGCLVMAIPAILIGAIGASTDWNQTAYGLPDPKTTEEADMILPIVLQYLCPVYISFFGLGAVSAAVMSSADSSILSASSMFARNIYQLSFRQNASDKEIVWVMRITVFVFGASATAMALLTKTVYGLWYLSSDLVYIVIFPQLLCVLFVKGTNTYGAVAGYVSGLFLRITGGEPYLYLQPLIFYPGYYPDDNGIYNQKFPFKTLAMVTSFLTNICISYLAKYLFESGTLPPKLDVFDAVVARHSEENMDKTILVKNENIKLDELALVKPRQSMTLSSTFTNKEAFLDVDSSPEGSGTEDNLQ
MEKK3 PB1 HTS: modulators of MEKK3-MEK5 PB1 binding, primary screen, biochemical, wildtype MEKK3, multiplex bead flow cytometry, Alexa488-MEK5 | Mitogen-activated protein kinase kinase kinase 3 (Homo sapiens), Q99759 | bead-based flow cytometry, Alexa488-MEK5 binding to MEKK3; actives lie on both sides; 0 = blocked by unlabeled MEK5, 100 = vehicle | binding response (% of control), % at 10 µM | actives 1.4% (n = 290,000) | AID 1529, 2009;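 active means binding response more than 3 SD above or below the average of its plate-row segment, actives on both sides; inconclusive means wells at one plate position flagged as instrument error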;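 further: Alexa488 bead fluorescence after subtracting the streptavidin-only scavenger bead signal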
MEKK2 mut-MEK5: MEK5 binding signal on mutant MEKK2 PB1, primary screen, biochemical, multiplex bead flow cytometry, Alexa488-MEK5. Alexa488-MEK5 binding to MEKK2 mutant. percent response, % at 10 µM. actives 0.35% (n = 290,000). AID 1530, 2009; in the data active means percent response above about 24%, passing the limit was not always enough
CHT inh: inhibitors of human choline transporter CHT | actives 0.86% (n = 310,000) | CHT-expressing cells, membrane potential dye, choline response; hits give low values | B-score at 10 µM;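 active means B-score over 3 SD under the library average, and starting fluorescence ratio not unusually high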;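 further: choline stimulus applied at its EC90 after an EC20 pre-addition; B-score computed on integrated fluorescence ratio after choline addition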
Mot1-301 SUMO: yeast Mot1-301 growth rescue at high temperature, primary screen, SUMOylation pathway inhibitor project, S. cerevisiae, ATP luminescence, 38.5C; actives 1% (n = 320,000); AID 2716, 2010; growth rescue, % at 18.8 µM; S. cerevisiae Mot1-301 growth rescue; percent above DMSO median, 100 means doubled;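 active means every valid replicate shows activation above 250% relative to neutral control wells; inactive means the rest, any valid replicate at or below 250%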;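 further: OY570 slx delta 5 strain wells were the positive control but not used for scaling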
MEKK2wt PB1 HTS: modulators of MEK5 binding to wildtype MEKK2, primary screen, biochemical, multiplex bead flow cytometry, Alexa488-MEK5; Mitogen-activated protein kinase kinase kinase 2 (Homo sapiens), Q9Y2U5; Alexa488-MEK5 binding to MEKK2 WT; actives lie on both sides; binding response (% of control), % at 10 µM; actives 1.1% (n = 290,000); AID 1531, 2009; in the data active means binding response below about 67% or above about 130%; inconclusive means no clear call, values can overlap the other calls; inactive means in between
* = called active by the depositor; i = inactive; ? = inconclusive; · = no result shown; + = active, no number; [ ] = another dose, or the depositor's remark.

SMILES	CHT PAM	MEKK3 PB1 HTS	MEKK2 mut-MEK5	CHT inh	Mot1-301 SUMO	MEKK2wt PB1 HTS
Cc1cccc2c1-c1sc(C(=O)NCCCN3CCC(C)CC3)cc1CO2	i	107	29*	i	-1	186*
COc1ccc(NC(=S)N(CCCN2CCCC2)Cc2cccn2Cc2ccc(Cl)cc2)cc1Cl	i	115	161*	i	-11	293*
CC(C)(C)C(=O)/C(=C\c1ccc([N+](=O)[O-])cc1)n1cncn1	i	106	4	i	330*	108
Cc1ccc(S(=O)(=O)CCC(=O)c2ccc(O)cc2O)cc1	i	101	0	-5.2*	-13	97
COc1ccc(C(=O)CCN2CCN(c3ccccc3F)CC2)cc1	i	99	1	i	616*	102
COc1cccc(C2C(C(=O)c3ccco3)=C(O)C(=O)N2CCN(C)C)c1OC (centres undefined)	i	99	-1	i	470*	101
Cc1nn(-c2ccccn2)c2c1C(=O)C(Br)CC2 (centres undefined)	·	96	-6	·	·	97
CCCCCCCN1C(Nc2ccccc2)=NC[C@@H]1Cc1ccccc1	i	104	22	i	240	128
Cc1ccc(NC2CCCN(C(=O)CCn3nccc3C)C2)cc1C (centres undefined)	i	101	5	i	14	105
O=C(NNc1c(F)c(F)cc(F)c1F)c1cc2ccccc2oc1=O	i	98	-2	i	5	91
Cc1ccc(S(=O)(=O)Oc2ccc3ccc(O)cc3c2)cc1	i	104	4	i	-17	98
CC(C)CC(=O)NC(=S)N(Cc1ccccc1)Cc1ccccc1	i	148*	1	i	35	107
COc1ccc(C(=O)N/N=C/c2ccc(OC)c(COc3ccc(F)cc3F)c2)cc1	i	104	2	i	28	102
CCN1CCCC1CNC(=O)c1ccc2c(c1)NC(=O)/C(=C\c1ccc(OC)c(OC)c1)S2 (centres undefined)	i	91	25*	i	282	153*[inhibitor]
Cc1ccc(C(=O)N(C)CC(=O)Nc2cccc(C)c2C)o1	i	103	8	i	-12	104
Clc1cc2c(c(CSc3nc4ccccc4n4cccc34)c1)OCOC2	i	94	-13	i	70	91
O=C(O)Cc1ccc(NC(=O)C2CC=CCC2C(=O)O)cc1 (centres undefined)	i	102	-3	i	625*	98
CCC1CCCCN1CCCNC(=O)C1CCN(c2nnc(-n3cccc3)s2)CC1 (centres undefined)	i	102	14	i	239	141*
O=C(CN1C(=O)CCC1=O)Nc1nc(-c2ccc(Oc3ccccc3)cc2)cs1	i	100	9	i	-18	109
CSCC[C@H](NC(=O)[C@@H]1Cc2c([nH]c3ccccc23)C2c3ccccc3C(=O)N21)C(=O)NCC1CCCO1 (some centres undefined)	i	101	-1	i	793*	98
CCCC(=O)NC(c1cccs1)c1cc([N+](=O)[O-])c2cccnc2c1O (centres undefined)	i	102	-1	i	101	100
COC(=O)c1[nH]c2ccc(F)cc2c1NS(=O)(=O)c1ccc(OC)cc1	i	102	-4	i	348*	99
O=C(CN1CCCC1)NN=C(c1ccccc1)c1ccccc1	i	104	16	i	392*	112
C/C(=N\NC(N)=S)C1=CCC2C3CC[C@H]4CC(O)CC[C@]4(C)C3CC[C@]12C (some centres undefined)	i	105	9	i	348*	106
CC(=O)Nc1ccc(OCCCNC(=O)c2c(-c3ccccc3)noc2C)cc1	i	98	-2	i	8	99
SMILES	CHT PAM	MEKK3 PB1 HTS	MEKK2 mut-MEK5	CHT inh	Mot1-301 SUMO	MEKK2wt PB1 HTS
CCCCCCCCSc1nnc(CSc2nc3nc(C)cc(C)n3n2)o1	i	101	2	i	7	102
O=C(/C=C/c1cccc([N+](=O)[O-])c1)N(c1ccccn1)c1ccccn1	i	88	-28	i	+	82
Cc1ccc(-n2[nH]c(C)c(/C=N/NC(=O)c3ccc([N+](=O)[O-])cc3)c2=O)c(C)c1	7.5*	99	-4	i	-18	99
O=S1(=O)N=C(Nc2ccc(N3CCOCC3)cc2)c2ccccc21	i	100	48	i	5	37*
COc1ccc(-c2csc(Nc3ncccn3)n2)cc1C	i	101	4	i	-3	104
O=[N+]([O-])c1cc(C(F)(F)F)ccc1NC1CCN(Cc2ccccc2)C1 (centres undefined)	i	106	19	i	262*	115
COc1ccc(-c2c(C)n([O-])c3c([n+]2=O)CCCC3)cc1OC	i	105	-3	i	218	100
CC12CN3CC(C)(CN(C1)C3c1ccc3c(c1)OCO3)C2O (centres undefined)	i	67	-32	i	+	76
O=C1CC2(CCN(C(=O)COc3ccccc3F)CC2)Oc2ccccc21	i	·	·	i	602*	·
Cc1cc2cc(CNC(=O)c3ccc(Br)o3)ccc2[nH]1	i	68	1	i	-4	53*[inhibitor]
O=C1OCC2OC(O)C(O)C(O)C2OC(=O)c2cc(O)c(O)c(O)c2-c2c(O)c(O)c3oc(=O)c4c(c(O)c(O)c5oc(=O)c2c3c54)-c2c1cc(O)c(O)c2O (centres undefined)	·	73*[inhibitor]	-15	·	·	66*[inhibitor]
CCOc1ccc(CN(C)CC(O)COC(c2ccc(OC)cc2)c2ccc(OC)cc2)cc1 (centres undefined)	i	112	35*	i	7	180*
O=[N+]([O-])c1cccc(-c2c[n+]3c(n2-c2ccccc2)SCC3)c1	i	104	-1	i	-7	103
Cc1ccc(NC(=O)c2cccs2)cc1	i	98	-4	i	6	95
O=C(CSc1ncnc2sc3c(c12)CCC3)Nc1ccccc1C(=O)O	i	101	2	i	10	104
O=C(CN(Cc1ccco1)C(=O)CNS(=O)(=O)c1ccc(F)cc1)NCc1ccccc1	i	98	-10	i	298*	91
COc1cccc(NC(=O)c2cc3cccc(OC)c3o/c2=N\O)c1	i	96	1	-5.3*	-9	96
O=S(=O)(c1cccc2nsnc12)N1CCN(C/C=C\c2ccccc2)CC1	i	99	2	i	309*	102
On1c2c(c3c4nonc4ccc31)CCCC2	i	87	1	-11*	-9	94
